Our source for the inhibition values is PubChem BioAssay AID1259343 (VanderVen Lab, College of Veterinary Medicine, Cornell …, 2017).

Each structure is given as a SMILES string. The whole screen tested about 6,200 compounds, of which about 2,900 (47%) were called active. The set was probably picked from earlier hits. The list shows a part of the results. Values without a mark were called inactive. Cut-off read from the data, not from the text of the source: active = inhibition above about 50%; inactive = the rest.

The experiment in a line: Mycobacterium tuberculosis growth inhibition, primary screen (AID 1259343). The conditions noted are these: inhibition: at 10 µM, stronger effect = higher value; outcome: 10 uM.
Turning to `N#Cc1ccc(-c2ccc(O)cc2)cc1`, the inhibition is 96.9% (active).
Next, `CCOC(=O)C(C)Oc1ccc2c(=O)c(Oc3ccc(OCC)cc3)coc2c1` (centres undefined): 22.8%; `Cc1cccc(-c2ccc(NC(=O)C3CCN(C(=O)CC4=CCCCC4)CC3)cc2)c1`: 90.9% (active); `Cc1ccc2c(c1)CCCN2C(=O)/C=C/c1ccco1`: 44.5%.
Consider `CCOC(=O)CCCCCCCCCCCCC1C=CCC1` (centres undefined), for which the inhibition is -30.7%.
Next, `N#CC(C(=O)COc1cc(F)ccc1F)c1nc2ccccc2s1` (centres undefined): 91.5% (active).
Turning to `CCOc1nc(C#N)nc(N2CCOCC2)n1`, the inhibition is 22.3%.
As for `CC(C)Oc1ccc(C(=O)Nc2ccc3c(c2)oc(=O)n3C)cn1`, the inhibition is 92.7% (active).
Next, `N[C@H]1CN[C@H](C(=O)N2CC(N3CCCCC3)C2)C1`: -19.7%.
Next, `Cc1ccc(OCCCCNC(=O)c2ccc(Br)o2)cc1`: 92.2% (active).
Turning to `COc1ccc(CC(=O)Nc2cc(C)nn2-c2nc(C)c(C)c(=O)[nH]2)cc1`, the inhibition was -19.9%.
To `Cc1cc(OCc2cccc(Cl)c2)ccc1N` belongs 92.4% (active); to `CCOC(=O)c1sc2nc(C)nc(NCC(C)C)c2c1C`, -22.6%; to `Cc1cc(OCC(O)CN(Cc2ccccc2)C(C)(C)C)ccc1[N+](=O)[O-]` (centres undefined), 0.53%.
Consider `COc1ccc2c(=O)c3c(=O)n(-c4ccccc4)c(C)nc3oc2c1`, for which the inhibition is 12.6%.
To `Fc1ccc(C2=CC(c3ccc4c(c3)OCO4)n3nc(C(F)(F)F)nc3N2)cc1` (centres undefined) belongs 74.3% (active); to `O=c1ccc(-c2ccc(Br)cc2)nn1Cc1cccc(F)c1`, -4.34%.
To `CCC(C)(C)NS(=O)(=O)c1ccc(Cl)c(Cl)c1` belongs 82.7% (active); to `CN(C)c1cc[n+](Cc2c(Cl)cccc2Cl)cc1`, 21.9%; to `CCCCCCCCNC(C)C(O)c1ccc(SC(C)C)cc1` (centres undefined), 3.63%.
As to `O=C(NCCc1ccco1)c1ccc(Br)cc1F`, the inhibition was 5.5%.
To `CC(C)C(=O)N1CCC(NC(=O)c2cc(C3CC3)on2)CC1` belongs -6.02%.
Next, `C/C(=C\c1ccco1)CN1CCN(c2nc3cc(C)ccc3o2)CC1`: 94.4% (active).
Next, `O=C(Nc1ccc(-c2ccccc2)cc1)C1CC=CCC1C(=O)N1CCc2c([nH]c3ccccc23)C1` (centres undefined): 91% (active).
Consider `COc1ccc(Cl)cc1C(=O)Nc1cc(C)nn1-c1nc2c(c(=O)[nH]1)CCC2`, for which the inhibition was 95.5% (active).
For `O=C(O)c1cc[c]([Hg][Cl])cc1`, the inhibition is 33.6%.
To `c1ccc(COC2CCN(CCOc3ccccc3)CC2)cc1` belongs 50.1% (active); to `CON(C)S(=O)(=O)c1cc(C(=O)Nc2cccc(Cl)c2Cl)ccc1Cl`, 22.1%; to `O=C(Nc1nc2c(Br)cccc2s1)Nc1c(F)cccc1F`, 28.4%.
Next, `COCCNc1ncnc2c1c(-c1ccccc1)cn2-c1cccc(Cl)c1`: 42.5%; `Cc1ccc2oc(=O)n(CCCOc3ccccc3C)c2c1`: 95.8% (active).
Next, `CC1(C)CN(CC(=O)NCC(=O)N2CCCC2)c2cccc(Cl)c21`: -12.8%.
Take `COCC(C)Nc1ncnc2c1c(-c1ccccc1)cn2-c1ccc(F)cc1` (centres undefined): the inhibition is 72.1% (active).
For the molecule `Cn1nccc1CNC(=O)c1ccc(COc2cc(Cl)ccc2Cl)o1`, the inhibition is 35%.
To `COc1ccc(-c2cc(C(=O)O)sc2C)cc1` belongs 67.1% (active).
Next, `Fc1ccccc1-c1nnc(-c2ccc3c(c2)OCO3)o1`: -0.93%; `CCOc1ccc(OCCOc2ccccc2)cc1`: 92.8% (active).
To `O=c1[nH]c(=S)[nH]c(O)c1N=Nc1ccc(F)cc1` belongs 104% (active).
`O=C(Nc1ccc(N2CCCCC2)cc1)c1ccc(Cl)s1`: the inhibition was 94% (active).
To `O=C(COc1ccc([N+](=O)[O-])cc1)NCC1CCCCC1` belongs -9.56%; to `CN(C1CCCCC1)S(=O)(=O)N1CCN(c2cccc(F)c2C#N)CC1`, 10.2%; to `CC(NC(=O)CN1CCCCC1)c1ccc(F)cc1F` (centres undefined), 51.7% (active).
Next, `CC(C)Cc1nnc(NC(=O)c2cccc(C#N)c2)s1`: 20.8%.
Next, `Cc1ccc(OP(N)(=O)Oc2ccc(C)cc2)cc1`: -4.77%.
For `O=C(CCl)Nc1nc(-c2c[nH]c3ccccc23)cs1`, the inhibition was -41.1%.
To `O=C1C(=C2SCCS2)CCCC12CC2c1ccccc1` (centres undefined) belongs 50.8% (active).
Next, `Cc1cc(NC(=O)C2CC2)sc1C(=O)n1ccnc1`: 48.7%; `CC(C(=O)Nc1ccc(C23CC4CC(CC(C4)C2)C3)cc1)n1cncn1` (centres undefined): 95.9% (active).
With `CC(NC(=O)c1cncc(Br)c1)c1ccc(Cl)cc1` (centres undefined), the inhibition was 86.8% (active).
Next, `O=C(Nc1ccccc1)c1cccn(OCc2ccccc2F)c1=O`: 32.1%.
`C#CCN(C)C(=O)c1ccc(-c2cccc(C(F)(F)F)c2)s1`: the inhibition is 23.8%.
On to `CC(C)CSc1nnc(C2CCCCC2)o1`, for which the inhibition is -1.92%.
Next, `O=C(C1CCC1)N1CCC(Cc2ccc(C(F)(F)F)cc2)CC1`: 83.6% (active); `CN=c1scc(-c2ccc(F)cc2)n1N=Cc1cccc(Br)c1`: 70.2% (active).
To `S=C(Nc1ccc2c(c1)OCO2)Nc1ccccc1Cl` belongs 19.5%; to `c1cc2c(cc1[C@H]1OC[C@H]3[C@@H]1CO[C@H]3c1ccc3c(c1)OCO3)OCO2`, 49%.
Next, `Cc1nnc(NC(=O)c2ccc(S(=O)(=O)Nc3cccc(C(F)(F)F)c3)o2)s1`: 66.4% (active).
In the case of `CN(Cc1cccs1)C(=O)c1cc2c(cc1O)CCCC2`, the inhibition is 67.8% (active).
Next, `CCCCC(CC)CNc1ncnc2sccc12` (centres undefined): 59.1% (active).
Take `COc1cccc(C=CC(=O)c2cccc(N3CCOCC3)c2)c1`: the inhibition is 44.4%.
Next, `Nc1nnc(SCC2CC2)s1`: 86.5% (active); `COc1cc(NC(=O)c2ccc3c(c2)NC(=O)CS3)cc(OC)c1`: 62.6% (active).
Next, `CCN1CCc2c(sc(NC(=O)c3ccc(OC)cc3)c2-c2nc3ccccc3s2)C1`: “inactive”; `CSc1c(C#N)c(=O)[nH]c2sc(C#N)c(N)c12`: 29.1%.
